Screens (PubChem)
Shown are actives, neighbours in structure and some others; about 2.3% of the full set was active somewhere.
M1 PAM: human CHRM1 positive allosteric modulation; P11229; CHO-K1 hM1, Fluo-8 calcium fluorescence, ACh EC20; 0% = ACh EC20, 100% = maximal ACh; activation, % at 3 µM; actives 0.088% (n = 360,000); in the data active means activation above about 19%, passing the limit was not always enough
Target sequence (P11229 whole entry, looked up): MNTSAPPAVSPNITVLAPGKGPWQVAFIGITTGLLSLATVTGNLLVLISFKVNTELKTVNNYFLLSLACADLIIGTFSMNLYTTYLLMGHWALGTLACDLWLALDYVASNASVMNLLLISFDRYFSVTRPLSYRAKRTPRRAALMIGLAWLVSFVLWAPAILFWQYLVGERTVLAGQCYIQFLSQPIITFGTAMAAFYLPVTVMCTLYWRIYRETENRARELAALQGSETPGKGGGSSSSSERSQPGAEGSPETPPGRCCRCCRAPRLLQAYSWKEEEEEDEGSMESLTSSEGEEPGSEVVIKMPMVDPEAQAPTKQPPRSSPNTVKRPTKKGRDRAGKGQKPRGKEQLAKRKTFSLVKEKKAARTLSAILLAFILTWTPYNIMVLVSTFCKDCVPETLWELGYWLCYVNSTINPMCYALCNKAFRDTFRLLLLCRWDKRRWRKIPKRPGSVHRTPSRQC
M1 PAM parental: counter-screen for M1 PAMs: effect in parental CHO-K1 cells; ATP EC20, Fluo-8 calcium fluorescence; 0% at ATP EC20, 100% at ATP max; activation, % at 3 µM; actives 0.02% (n = 360,000); AID 602247;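 active means activation above the run cutoff, the mean activation of all test compounds plus 3 SD, cut at about 40% in these data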;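 further: peak over basal fluorescence ratio in a 140 s read after ATP addition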
CHRM1 antagonist: antagonists of human M1 muscarinic receptor; CHO-K1 hM1, Fluo-8 calcium fluorescence, ACh EC80 antagonist; inhibition, % at 3 µM; actives 1.3% (n = 360,000);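 active means percent inhibition above its own plate's cutoff, namely the mean of that plate's compound wells plus 3 SD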;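 further: peak over basal fluorescence ratio during 140 s after agonist addition; 0% = ACh EC80 plus DMSO and 100% = DMSO alone without agonist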
CHO-K1 Ca antag: nonselective inhibitor or artifact in parental CHO-K1 cells | ATP-induced calcium, Fluo-8 fluorescence | inhibition, % at 3 µM | actives 0.6% (n = 360,000) | AID 602250;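 active means inhibition above a per-plate cutoff, the plate's mean sample inhibition plus 3 SD, cut at about 24% in these data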;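 further: 0% = DMSO plus EC80 ATP and 100% = DMSO alone without ATP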
M1 ag parental: nonselective activator or artifact in parental CHO-K1 cells; AID 602248; Fluo-8 calcium fluorescence; scaled to maximal ATP response, vehicle zero; actives 0.48% (n = 360,000); activation, % at 3 µM; in the data active means activation above about 15%;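 further: untransfected CHO-K1 host cells lacking M1 receptor as counterscreen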
CHRM1 agonist: activates human CHRM1 receptor; activation, % at 3 µM; P11229; actives 0.33% (n = 360,000); CHO-K1 hM1, Fluo-8 calcium fluorescence, agonist mode; 0% DMSO, 100% acetylcholine EC100;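 active means activation above the run's mean compound activation plus 3 SD, cut at about 16% in these data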;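 further: peak over basal fluorescence ratio within a 140 s kinetic read after compound addition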
Active calls of the source: *; · = no result shown.

SMILES | M1 PAM | M1 PAM parental | CHRM1 antagonist | CHO-K1 Ca antag | M1 ag parental | CHRM1 agonist
O=C(C1CCC(CNS(=O)(=O)c2cccs2)CC1)N1CCN(c2ccc(Cl)cc2)CC1 (configuration not stated) | 0.4 | 19.0 | 5.9 | -2.5 | 15.9* | -0.3
CCN1C/C(=C/c2ccc(N3CCOCC3)cc2)C(=O)/C(=C/c2ccc(N3CCOCC3)cc2)C1 | -9.4 | 6.2 | 31.5 | 27.5* | 34.2* | 23.5*
CC(Oc1ccc(F)cc1)C(=O)Nc1ccc(S(=O)(=O)NC2=NCCCCC2)cc1 (configuration not stated) | 3.4 | -11.1 | -3.8 | 1.9 | 5.0 | 23.6*
C[N+]1(CCCCSc2ccc(O)cc2)CCCCC1 | -20.4 | -8.0 | 20.7 | -8.6 | -0.1 | -10.6
CCN(CC)CCNC(=O)c1ccc(NC(=O)c2c(C)nn(-c3ccc(F)cc3)c2Cl)cc1 | -33.4 | 2.9 | 100.7* | -0.6 | 3.0 | -9.7
CCN(CC)CCNC(=O)c1ccc(NC(=O)c2cn(-c3ccc(F)cc3)nc2-c2cccc(OC)c2)cc1 | -30.9 | 13.6 | 99.3* | -11.5 | 1.3 | -11.3
CCCN1C2CCCC1CC(NC(=O)c1ccccc1OCC)C2 (configuration not stated) | -9.1 | 17.7 | 20.4 | -6.8 | -0.1 | -4.8
COc1ccc(C(=O)CSc2nc3cccnc3n2C)cc1 | -5.7 | -7.2 | -7.9 | 27.7* | 1.4 | 3.1
CN(c1cccc(NC(=O)Nc2cccc(Cl)c2)c1)S(C)(=O)=O | -12.3 | 1.3 | 14.3 | 20.5 | 18.2* | 9.9
COc1ccc(CCC(=O)NCCS(=O)(=O)N2CCN(c3ccc(OC)cc3)CC2)cc1 | -18.2 | 4.2 | 18.6 | -6.0 | 15.2* | 0.8
CCN(CC)CCC(=O)N1c2ccccc2Sc2ccc(NC(=O)OC)cc21 | -25.6 | 0.4 | 23.5 | -6.5 | 0.5 | -8.8
Cc1ccccc1NS(=O)(=O)c1ccc2c(c1)n(C)c(=O)n2C | 7.5 | 3.8 | 1.1 | 9.1 | 15.4* | -4.5
Cc1ccc2oc(-c3cc(NC(=O)c4ncn[nH]4)ccc3O)nc2c1 | 4.8 | -2.1 | -10.5 | -0.1 | 0.0 | -5.8
CC(C)CCN1CCN(Cc2cccc(-n3cccn3)c2)CC1CCO (configuration not stated) | -1.8 | -8.6 | -0.1 | 3.7 | 0.4 | -7.5
CN(C)c1nc(N(C)C)nc(N2CCCCC2)n1 | -1.1 | -3.9 | 21.5* | 11.6 | -0.4 | -5.0
COC(=O)C1C(O)=C(C(C)=Nc2cccc3ccccc23)C(=O)CC1(C)C (configuration not stated) | -0.1 | -9.3 | 7.0 | 6.3 | 3.7 | -3.5
O=C(NCc1cccnc1)C(=O)NCC1OCCN1S(=O)(=O)c1ccccc1 (configuration not stated) | -8.7 | 9.1 | 10.9 | -2.2 | 0.0 | -5.9
CCOC(=O)/C=C1\SCC(=O)N1CC(=O)NC(C)C | 0.9 | 7.6 | -14.3 | -1.3 | -0.3 | -1.9
COc1ccc(Br)c(C=O)c1OS(=O)(=O)c1ccc(C)cc1 | -4.3 | -6.0 | -6.6 | -2.0 | 4.7 | 0.7
CN1CCN(C(=O)Nc2cccc(-c3ccccc3)c2)CC1 | -15.8 | 2.0 | 31.0* | -3.6 | 0.3 | -7.7
CC(C)CC[n+]1ccccc1/C=C/c1ccc(N(C)C)cc1 | -13.3 | -4.8 | 28.6* | 12.1 | 6.2 | 8.8
COc1ccc(CCNC(=O)Nc2cccs2)c(OC)c1 | -0.6 | 0.7 | -1.8 | -9.2 | 0.8 | -4.0
CC12CCC(C(=O)N(Cc3ccccc3)Cc3ccccc3)(OC1=O)C2(C)C (configuration not stated) | -8.0 | -8.5 | -14.2 | 25.1* | -0.5 | -5.8
Cn1nc(C(C)(C)C)cc1C(=O)N1CCCCC1c1cc(C(=O)Nc2ccccc2)no1 (configuration not stated) | -5.7 | -4.0 | 7.0 | 12.3 | 2.8 | -4.2
CCCCc1ccc(NC(=O)CSc2nc(=O)n(CCN(C)C)c3c2CCC3)cc1 | -0.4 | 8.1 | -3.5 | -16.1 | 0.3 | -7.0
SMILES | M1 PAM | M1 PAM parental | CHRM1 antagonist | CHO-K1 Ca antag | M1 ag parental | CHRM1 agonist
O=C(c1cccc(C(F)(F)F)c1)C1CCCN(Cc2cccn2-c2ccccn2)C1 (configuration not stated) | -35.6 | 4.8 | 35.3* | -0.4 | 2.2 | -14.4
C=CCc1cccc(CNc2cnc3ccccc3c2)c1O | -11.8 | -22.7 | 40.4* | 38.5* | 9.3 | 1.7
Brc1ccc2ncc(Br)cc2c1 | -6.7 | 8.0 | 15.8 | 3.6 | 3.9 | -3.4
CC1=C(C(=O)N(C)C)CC(CC(=O)NCc2cccc3ccccc23)C(=O)N1CCCN1CCCC1=O (configuration not stated) | 24.1 | -9.7 | -22.6 | -3.7 | 0.2 | 6.2
CC(=O)NCCC(=O)NCC1(N(C)Cc2ccccc2)Cc2ccccc2C1 | 8.2 | 20.5 | -22.1 | -7.5 | 15.6* | -4.7
Cc1cc(C(=S)N2CCOCC2)c(C)n1-c1ccc(Cl)cc1 | -25.1 | 18.8 | 29.1* | -3.0 | 1.9 | -8.3
